Only some compounds are listed: those with a hit (about 12% of all), similar ones and a draw of the others.
Shiga inhibitor – inhibitors of Shiga toxin in Vero cells | inhibition, % at 38.7 µM | 9.2% of 290,000 active | AID 2315 | Vero cells, Shiga toxin protein synthesis inhibition reporter; in the data active = inhibition mostly above about 28%, no sharp cut-off; inactive = mostly below about 43%; note: 0% is about no effect
CHX counter – counter-screen for Shiga toxin inhibitors: cycloheximide protein synthesis inhibition; cell reporter, cycloheximide protein synthesis inhibition counterscreen; 12% of 300,000 active; max response, %; in the data active = max response mostly above about 13%, no sharp cut-off; inactive = mostly below about 14%; note: read at 38.3 µM for the half of the compounds with a filed dose; 0% is about no effect
NS1 inh – influenza NS1 inhibition; Potency, µM (highest dose often 46.1 µM), without a hit: at the top dose activity, positive = more growth; 0.4% of 270,000 active; AID 2326; note: potency is the fitted concentration of half-maximal effect; actives are rising curves; nearly all actives have a fitted effect of over 50% in size
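Compounds were scored for reversing the slow growth caused by influenza A NS1 in S. cerevisiae, measured by optical density at 600 nm. Assay medium contained 2% galactose at pH 6.0; NS1-free yeast of the same strain were the positive control.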
SARS PLpro yeast – inhibitors of SARS-CoV papain-like protease in yeast | S. cerevisiae expressing SARS-CoV PLpro, growth rescue | Potency, µM (doses to about 32.9 µM), inactives show at the top dose activity, positive = growth rescue, most hits filed as activators | 0.19% of 330,000 active; note: potency is the fitted concentration of half-maximal effect; 0% is about no effect; nearly all actives have a fitted effect of over 55% in size
Numbers without * were called inactive; ? = inconclusive; nt = no result shown; + = active, no number. Unless noted, calls come from the whole dose curve.

SMILES	Shiga inhibitor	CHX counter	NS1 inh	SARS PLpro yeast
FC(F)Oc1ccccc1/C=N/Nc1nc2ccccc2o1	74*	44*	-26%	0%
C/C(=N/NC(=O)c1ccc(C)s1)c1cccc(NC(=O)COc2ccc(Cl)cc2Cl)c1	6	1	2%	-2%
CC(C(=O)O/N=C(\N)c1ccccn1)c1ccc([N+](=O)[O-])cc1 (centres undefined)	70*	40*	-1%	2%
CC(C)c1cc(CNC(=O)CCc2nnc(CCCc3ccccc3)o2)on1	58*	30*	-5%	1%
COc1ccc(-c2cc3c(=O)n(CC(=O)NCc4ccccc4OC)ncn3n2)cc1	-3	1	-2%	0%
CC(OC(=O)C1CCN(S(=O)(=O)c2ccccc2C(F)(F)F)CC1)C(=O)N(C)Cc1ccccc1 (centres undefined)	-11	-3	-10%	26%
O=c1c2ccccc2nc(/C=C/c2ccc3c(c2)OCO3)n1CCCO	47	24*	-7%	0%
Cn1c(C(=O)NCc2ccccn2)cc2c(=O)n3ccccc3nc21	58*	29*	-10%	-16%
Cc1ccc(CNC(=O)CCSCc2ccccc2F)cc1	-13	11	-48%	-2%
COc1ccc(O)c(C(=O)CC(=O)c2ccccc2C)c1	76*	58*	-74%	-5%
COc1ccc(C(=O)NNC(=S)NC(=O)/C=C/c2cccs2)cc1	111*	37*	0%	-1%
COc1ccc(-c2ccc(CCC(=O)O)o2)cc1	41*	25*	-5%	-3%
CN1CC(c2ccccc2)C2(SC(=S)N(Cc3ccco3)C2=O)C12C(=O)Nc1ccccc12 (centres undefined)	24	8	-1%	-32%
CC(=O)c1cnc(-c2ccccn2)s1	23	34*	nt	3%
O=c1c2ccccc2nc2n1CCN2Cc1ccc(Cl)cc1	38	33*	-31%	-14%
CSc1ccc(-c2nnn(CC(=O)NCc3ccccc3)n2)cc1	11	11*	8%	-4%
Cc1ccc(NC(=O)CCC(=O)c2cccs2)c(O)c1	74*	66*	-30%	-1%
O=C(Nc1ccc2nc(-c3ccco3)[nH]c2c1)c1cccs1	66*	46*	-54%	-47%
Cc1nc2c(ccc3c2ccc2nc(C)sc23)s1	71*	23	-3%	-2%
O=C(O)C1CCCCC1C(=O)Nc1ccc(F)cc1F (centres undefined)	-5	-5	5%	-18%
CN(CC(=O)O/N=C(\N)c1ccccn1)S(=O)(=O)c1ccccc1	44*	17	0%	9%
CCOC(=O)c1cccc(NC(=O)CCS(=O)(=O)c2cccs2)c1	10	-5	5%	-1%
O=C(CCc1nnc(CCCc2ccccc2)o1)NCCc1ccccc1	43*	22*	-3%	-1%
CN(C)C1(CNC(=O)C2CCN(S(=O)(=O)c3c(Cl)cccc3Cl)CC2)CCCCC1	nt	nt	nt	2%
CC(Oc1ccccc1Cl)C(=O)N(Cc1cccs1)C1CCS(=O)(=O)C1 (centres undefined)	-2	-1	-5%	8%
SMILES	Shiga inhibitor	CHX counter	NS1 inh	SARS PLpro yeast
Cc1ccc(C(=O)NC(=S)Nc2ccccc2C(F)(F)F)cc1C	37*	16*	-32%	-16%
O=C(Nc1ccc(N2CCCCC2)c(C(=O)O)c1)c1ccco1	15	7	6%	3%
NC(=O)c1oc2ccccc2c1NC(=O)C1COc2ccccc2O1 (centres undefined)	24	0	6%	0%
Cc1cc(C(=O)N2CCN(S(=O)(=O)c3ccccc3)CC2)c(C)o1	-17	-2	0%	1%
CC(=O)NC1=C(Nc2ccc(N(C)C)cc2)C(=O)c2ccccc2C1=O	116*	46*	7%	-3%
CCOc1ccc(N(CC(=O)Nc2ccccc2)S(C)(=O)=O)cc1	50*	19*	-50%	-8%
COc1cccc(/C=N/Nc2nc3ccccc3[nH]2)c1O	94*	52*	2%	7%
COCCN(CCOC)C(=O)c1sc2nc(-c3ccccc3)cn2c1C	5	8	-1%	-2%
O=S1(=O)C=C(SCc2ccc(Cl)c(Cl)c2)Nc2ccccc21	-12	7	-4%	8%
CCc1nnc(NC(=O)Cc2c[nH]c3ccccc23)s1	20	2	nt	1%
COc1ccc(NC(=O)CCC(=O)c2ccc(C(C)C)cc2)cc1	12	5	8%	3%
CN(Cc1cccnc1)C(=O)c1cc(COc2ccc3c(c2)CCCC3)on1	82*	70*	-75%	-12%
O=C(/C=C/c1ccco1)Nc1cccnc1	47	21*	5%	-3%
COc1cccc(-c2nnc(-c3ccc(C(F)(F)F)cc3)o2)c1	49*	27*	1%	-13%
CCn1c(C)nc2cc(C(=O)NN=Cc3ccccc3OC(F)F)ccc21	nt	nt	nt	-9%
O=[N+]([O-])c1cc(-c2ccc(C(=S)N3CCOCC3)o2)ccc1Cl	55*	31*	nt	-9%
COC(=O)c1sc2nc(C)nc(SCC(=O)C(C)(C)C)c2c1C	52	38*	nt	-8%
COc1ccc(CCNC(=O)COC(=O)c2cc(S(=O)(=O)N3CCOCC3)ccc2C)cc1OC	nt	nt	nt	-4%
COc1ccc(C(=O)NC(=S)Nc2ccccc2F)cc1	67*	56*	22%	9%
CN(CC(=O)Nc1ccccc1Cl)C(=O)c1ccc(N2CCCCCC2)c([N+](=O)[O-])c1	nt	nt	nt	1%
C/C(CC(=O)Nc1ccc(Cl)cc1C(F)(F)F)=N\NC(=O)c1cccs1	91*	54*	-30%	-6%
O=C(c1ccco1)N1CCN(C(c2ccccn2)c2nnnn2C2CCCC2)CC1 (centres undefined)	86*	37*	-6%	-11%
COc1ccc(-c2nnc(SCc3cc(C)ccc3C)n2N)cc1	-11	-2	-68%	3%
N/C(=N\OCc1ccc([N+](=O)[O-])cc1)c1ccccn1	-21	-10	2%	-3%
Cc1cc(NC(=O)Cc2ccccc2)no1	-11	-1	-9%	13%
SMILES	Shiga inhibitor	CHX counter	NS1 inh	SARS PLpro yeast
O=C(Nc1ccc2c(c1)oc1ccccc12)c1ccc(Br)o1	56	28	-22%	-12%
O=C(Nc1nc(-c2ccccn2)cs1)C1CCCC1	100*	57*	nt	26%
O=C(NC(=S)NCCC1=CCCCC1)c1cncc(Br)c1	+	18*	14%	13µM*
CS(=O)(=O)N(Cc1ccc(Cl)cc1)c1ccc(C(=O)NCCC2=CCCCC2)cc1	-8	-2	5%	7%
CN1CCC(=O)N(C(CSc2ccc(Br)cc2)Cc2ccccc2)CC1 (centres undefined)	-13	7	nt	nt
O=C(Nc1ccc2c(c1)nc1n2CCSC1)c1ccco1	34	12	?	-19%
COc1cccc(OC)c1C(=O)Nc1cc(C)nn1-c1nc2ccccc2[nH]1	16	3	1%	23%
CC(=O)c1sc(NC(=O)c2ccccc2)nc1-c1ccccc1	96*	57*	nt	-1%
Cc1cc(C(=O)N2CCN(S(=O)(=O)c3ccc(F)c(Cl)c3)CC2)c(C)o1	nt	nt	nt	-5%
c1ccc(-c2ccc(-c3ccccn3)s2)nc1	132*	45*	-65%	-4%
